Assay [1] in a line: Tanguay_ZF_120hpf_EDEM: Oregon State University Tanguay Lab 120 Hour Post-fertilization zebrafish Assay for Edema Malformation (AID 2284400). In short, it runs like this: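 Edema recorded as a binary endpoint under brightfield at 120 hpf, excluding embryos that died. Exposure was static, sealed, 28C, from 6 hpf in dechorionated wild-type larvae, final DMSO 0.64%, DMSO as baseline.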

Assay [2] in a line: Tanguay_ZF_120hpf_MUSC: Oregon State University Tanguay Lab 120 Hour Post-fertilization zebrafish Assay for Muscle Malformation (AID 2284401). In short, it runs like this:
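Scored as a binary brightfield endpoint at 120 hpf, fitted versus DMSO. Single dechorionated wild-type (Tropical 5D) zebrafish embryos per well, statically exposed at 28C from 6 hpf onward with final DMSO 0.64%.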

Assay [3] can be described thus: Tanguay_ZF_120hpf_BRN: Oregon State University Tanguay Lab 120 Hour Post-fertilization zebrafish Assay for Brain Region Malformation (AID 2284402). In short, it runs like this:
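Binary brightfield scoring of brain malformation at 120 hpf in 5D wild-type larvae, chorion removed with pronase at 4 hpf. Static exposure began at 6 hpf, 28C, sealed plates, DMSO 0.64% (vol/vol) as vehicle baseline.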

Assay [4] is described as follows: Tanguay_ZF_120hpf_TCHR: Oregon State University Tanguay Lab 120 Hour Post-fertilization zebrafish Assay for Touch Responsive (AID 2284403). In short, it runs like this:
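Binary touch-response calls are made at 120 hpf in 5D wild-type zebrafish larvae. These larvae were dechorionated with pronase and exposed singly from 6 hpf in sealed, dark plates at 28 °C with 0.64% DMSO final; dead embryos are excluded.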

A short description of assay [5]: Tanguay_ZF_120hpf_ANY: Oregon State University Tanguay Lab 120 Hour Post-fertilization zebrafish Assay for Any Mortality and Malformation (AID 2284404). In short, it runs like this: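 Dechorionated Tropical 5D wild-type embryos, one per well from 6 hpf, static exposure in sealed, dark plates at 28C until 120 hpf, 0.64% DMSO final. Brightfield scoring of mortality and malformations as binary presence/absence, pooling 13 morphology endpoints.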

Assay [6] in a line: CCTE_Padilla_ZF_Score.Craniofacial: CCTE's 144 Hour Post-fertilization zebrafish Assay Score for Craniofacial Malformation, Padilla Lab (AID 2284405). In short, it runs like this: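 Craniofacial defects were scored at 6 dpf by two blinded observers using stereomicroscopy. Exposure of wild-type embryos began at 6–8 hpf in sealed wells of 10% Hanks' solution at 26C, with chemical removed by rinsing at 5 dpf.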

A short description of assay [7]: CCTE_Padilla_ZF_Score.Edema: CCTE's 144 Hour Post-fertilization zebrafish Assay Score for Edema Malformation, Padilla Lab (AID 2284406). In short, it runs like this:
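Edema scored at 6 dpf by two blinded observers under a stereo microscope, in single outbred wild-type larvae exposed from 6-8 hpf in sealed wells (Hanks', 26C, 14:10 h light) and chemical-free after a 5 dpf rinse.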

Assay [8] can be described thus: CCTE_Padilla_ZF_Score.Spine: CCTE's 144 Hour Post-fertilization zebrafish Assay Score for Spine Malformation, Padilla Lab (AID 2284407). In short, it runs like this: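 Spine malformation scored at 6 dpf by two independent blinded observers under stereomicroscope, after static sealed exposure from 6–8 hpf at 26C in Hanks' solution with rinse on 5 dpf. Positive-direction fit against DMSO control.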

Assay [9] can be described thus: CCTE_Padilla_ZF_Score.Swim_bladder: CCTE's 144 Hour Post-fertilization zebrafish Assay Score for Swim Bladder Malformation, Padilla Lab (AID 2284408). In short, it runs like this: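 Swim bladder inflation scored at 6 dpf by two blinded observers under a stereo microscope. Exposure ran from 6–8 hpf in sealed wells of 10% Hanks' at 26C, with rinsing at 5 dpf; DMSO served as baseline.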

A short description of assay [10]: CCTE_Padilla_ZF_Score.Position: CCTE's 144 Hour Post-fertilization zebrafish Assay Score for Position, Padilla Lab (AID 2284409). In short, it runs like this: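 Wild-type zebrafish embryos (with chorions) exposed singly from 6–8 hpf in sealed wells of Hanks' solution at 26C, rinsed at 5 dpf. At 6 dpf, blinded assessors scored abnormal water-column position by brightfield stereomicroscopy, relative to DMSO.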

The nature of assay [11]: CCTE_Padilla_ZF_Score.Living: CCTE's 144 Hour Post-fertilization zebrafish Assay Score for Viability, Padilla Lab (AID 2284410).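 Further: larval death at 6 dpf judged by absent heartbeat or coagulation.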 In short, it runs like this: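 Mortality at 6 dpf, judged as absent heartbeat or coagulation by two blinded observers, after sealed static exposure beginning at 6–8 hpf at 26C. Larvae were rinsed free of chemical at 5 dpf, and activity was fitted relative to DMSO.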

Assay [12] in a line: CCTE_Padilla_ZF_Score.General: CCTE's 144 Hour Post-fertilization zebrafish Assay Score for General Malformation, Padilla Lab (AID 2284411). In short, it runs like this:
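Malformation, death and hatching were scored at 6 dpf by two blinded observers under a stereo microscope. Embryos were dosed singly from 6-8 hpf in sealed plates of 10% Hanks' at 26C and rinsed on 5 dpf; DMSO baseline.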

Assay [13] can be described thus: CCTE_Padilla_ZF_Score.Tail: CCTE's 144 Hour Post-fertilization zebrafish Assay Score for Tail Malformation, Padilla Lab (AID 2284414). In short, it runs like this: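 Tail malformations were scored at 6 dpf by two blinded assessors under a stereo microscope. Chorionated embryos had been exposed from 6-8 hpf in sealed wells of 10% Hanks' at 26 C, then rinsed free of chemical at 5 dpf.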

The nature of assay [14]: CCTE_Padilla_ZF_Score.Blood_pooling: CCTE's 144 Hour Post-fertilization zebrafish Assay Score for Blood Pooling, Padilla Lab (AID 2284415). In short, it runs like this: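 Blood pooling was scored at 6 dpf under a stereo microscope by two blinded assessors, fitted upward against DMSO. Single embryos were dosed at 6–8 hpf in 10% Hanks', kept sealed at 26C (14:10 h cycle) and rinsed at 5 dpf.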

A short description of assay [15]: CCTE_Padilla_ZF_Score.Any: CCTE's 144 Hour Post-fertilization zebrafish Assay Score for Any Mortality or Malformation, Padilla Lab (AID 2284416). In short, it runs like this: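 Wild-type zebrafish embryos with chorions, one per well in 10% Hanks' from 6–8 hpf, dosed in sealed plates at 26 C, 14:10 h light:dark; rinsed at 5 dpf; blinded scoring at 6 dpf for death or malformation, versus DMSO.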

A further assay has as its system TTR (gene 7276). In words: CCTE_GLTED_hTTR_0.125uM: CCTE's human Transthyretin (hTTR) Inhibition Assay, with 0.125uM TTR, Great Lakes Toxicology and Ecology Division (GLTED) Lab (AID 2284431).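 Further: hits lower the fluorescence signal relative to DMSO baseline.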 In short, it runs like this:
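Fluorescence (380 ex, 475 em) reported the ANSA probe remaining bound to 0.125uM human transthyretin. Chemicals were incubated with the protein for 2 hours; activity was scored as loss of signal against DMSO negative control.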

Several values for one entry are separate records, joined by “and”; a condition that tells them apart may be missing. Equal entries are not always repeated. The source holds several records for some structures; these can differ, active in one and inactive in another. Activity calls are given as the source filed them. How the source made its calls: active means hit-call score of the fitted dose curve at least 0.9, where 1 is the maximum; inactive means score below 0.9.

As for `O=S(=O)(O)C(F)(F)C(F)(F)C(F)(F)C(F)(F)C(F)(F)C(F)(F)C(F)(F)C(F)(F)F`, the AC50 in assay [1] was 32.7 µM (active) and 35.6 µM (active); in assay [3], 46 µM (active); in [4], 51.8 µM (active); in assay [5], 32.7 µM (active) and 16.7 µM (active); in [6], 8.88 µM (active) and 9.43 µM (active); in [7], 8.88 µM (active) and 7.83 µM (active). Also, the concentration at half-maximal activity (AC50) in [8] was 26.6 µM (active); in assay [9], 8.69 µM (active) and 3.21 µM (active); in [10], 8.18 µM (active) and 3.91 µM (active); in [11], 10.7 µM (active) and 21.1 µM (active); in assay [12], 8.72 µM (active) and 4.84 µM (active); in [13] it was 8.73 µM (active) and 32.7 µM (active). Moreover, the half-maximal activity concentration (AC50) in assay [14] is 10 µM (active); in [15] it was 8.52 µM (active) and 3.26 µM (active); with TTR (gene 7276), 115 nM (active) and 159 nM (active). Besides, the result in assay [2], in assay [3], in assay [4], in assay [8] and in assay [14] was inactive.

For `ClC1C(Cl)C(Cl)C(Cl)C(Cl)C1Cl` (stereo unspecified), the concentration at half-maximal activity (AC50) in assay [12] was 8.89 µM (active).

For the molecule `Oc1cc(Cl)ccc1Oc1ccc(Cl)cc1Cl`, the concentration at half-maximal activity (AC50) in the assay on TTR (gene 7276) was 0.219 µM (active).

For `O=C(O)C(F)(F)C(F)(F)C(F)(F)C(F)(F)C(F)(F)C(F)(F)C(F)(F)F`, the molecule was called inactive in assay [1], in assay [2], in assay [3], in assay [4], in assay [5] and in assay [6]. Also, the molecule was called inactive in [7], in [8], in assay [9], in assay [10], in assay [11] and in [12]. In addition, the molecule was classed as inactive in assay [13], in assay [14] and in [15]. In addition, the AC50 in assay [15] is 2.43 µM (active) and 81.8 µM (active); in the assay with TTR (gene 7276) it was 159 nM (active) and 82.9 nM (active).

With `C#CCN1C(=O)COc2cc(F)c(N3C(=O)C4=C(CCCC4)C3=O)cc21`, the AC50 with TTR (gene 7276) was 13.3 µM (active).

As to `O=C(O)CCCOc1ccc(Cl)cc1Cl`, the AC50 with TTR (gene 7276) was 2.54 µM (active).

Turning to `O=C(O)COc1ccc(Cl)cc1Cl`, the AC50 in the assay with TTR (gene 7276) was 8.12 µM (active) and 10.7 µM (active).

Consider `CCCN(CCC)c1c([N+](=O)[O-])cc(C(F)(F)F)cc1[N+](=O)[O-]`, for which, in the assay on TTR (gene 7276), the half-maximal activity concentration (AC50) was 26.1 µM (active).

On to `COP(=S)(OC)Oc1ccc(SC)c(C)c1`, for which the half-maximal activity concentration (AC50) in the assay with TTR (gene 7276) is 6.11 µM (active).

As to `COP(=S)(OC)Oc1ccc([N+](=O)[O-])cc1`, the concentration at half-maximal activity (AC50) with TTR (gene 7276) is 21.3 µM (active).

In the case of `Oc1ccc(Cl)cc1Cc1ccccc1`, in the assay with TTR (gene 7276), the AC50 is 0.455 µM (active).

The values above are taken from PubChem BioAssay (EPA / NIEHS).
